Reference: PubChem BioAssay (Tox21)
Several values for one entry are separate records, joined by “and”; a condition that tells them apart may be missing. Equal entries are not always repeated. Results filed as inconclusive are left out. Entries that show only a call come without a potency. A structure can be active in one record and inactive in another. Activity calls are given as the source filed them. Unless noted, calls come from the whole dose curve; as a rule, active = well fitted curve in the direction sought with a large enough effect in the repeat runs; inconclusive = weak or mixed curves; inactive = no such curve, though single readings can be large; an effect the other way counts as inactive or inconclusive.

How the values were obtained:
[1] = qHTS assay for small molecule agonists of the p53 signaling pathway (AID 651631; calls by dose curve; note: nearly all actives have a fitted effect of over 15% in size; note: potency is the fitted concentration of half-maximal effect); conditions: HCT-116 p53RE-bla reporter, beta-lactamase FRET ratio, 16 h; series mostly up to 73.3 µM
Method in brief: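 HCT-116 p53RE-bla reporter line, 16 h compound treatment at 37 °C, then fluorescence after 2 h with B/G FRET substrate.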

[2] = qHTS assay for small molecules that induce genotoxicity in human embryonic kidney cells expressing luciferase-tagged ATAD5 (AID 651632); conditions: HEK293T ATAD5-luciferase induction, 16 h; series mostly up to 83.3 µM; note: nearly all actives have a fitted effect of over 15% in size
Method in brief: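 A rise in luciferase signal from ATAD5-tagged HEK293T cells marks genetic stress. Cells were exposed to compounds for 16 hr at 37C, 5% CO2, then luciferase was quantified after a 30 min room-temperature incubation with Amplite.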

[3] = qHTS assay for small molecule agonists of the p53 signaling pathway - cell viability (AID 651633; calls by dose curve; note: nearly all actives have a fitted effect of over 30% in size; note: potency is the fitted concentration of half-maximal effect); conditions: p53RE-bla HCT-116 viability, ATP luminescence, 16 h; series mostly up to 83.3 µM
Method in brief: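 Viability counter-read: CellTiter-Glo luminescence (30 min, room temperature) in the same p53RE-bla plates. These plates had been exposed to compounds for 16 h at 37 C.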

[4] = qHTS assay for small molecules that induce genotoxicity in human embryonic kidney cells expressing luciferase-tagged ATAD5 - cell viability (AID 651634; calls by dose curve; note: nearly all actives have a fitted effect of over 25% in size); conditions: HEK293T ATAD5-luc cells viability, CellTiter-Fluor, 15.5 h; series mostly up to 83.3 µM
Method in brief: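 Cytotoxicity counter-readout: after 15.5 hr compound treatment at 37C, live-cell protease activity in ATAD5-luciferase HEK293T cells measured by CellTiter-Fluor fluorescence, 30 min development at 37C.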

[5] = qHTS assay for small molecule disruptors of the mitochondrial membrane potential - cell viability (AID 720634; calls by dose curve; note: nearly all actives have a fitted effect of over 20% in size; note: potency is the fitted concentration of half-maximal effect); conditions: HepG2 viability, ATP luminescence (CellTiter-Glo), 1 h; series mostly up to 83.2 µM
Method in brief: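 Cytotoxicity was quantified from ATP content by CellTiter-Glo luminescence in the same wells as the MMP dye read-out. HepG2 (2,000 cells/well) were plated overnight and exposed to compounds for 1 hr at 37 C.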

[6] = qHTS assay for small molecule disruptors of the mitochondrial membrane potential (AID 720635); conditions: HepG2 mitochondrial membrane potential, Mito-MPS dye ratio; series mostly up to 83.2 µM; note: potency is the fitted concentration of half-maximal effect
Method in brief: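 Mitochondrial membrane potential tracked with Mito-MPS dye, red aggregates (ex 540/em 590 nm) against green monomers (ex 490/em 535 nm). Compound treatment 1 hr at 37C, dye 30 min in HepG2.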

[7] = qHTS assay to test for compound auto fluorescence at 590 nm (red) in HepG2 cells (AID 720674); conditions: HepG2 autofluorescence, red 540/590 nm, 1 h; series mostly up to 91.3 µM
Method in brief: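 We screened compounds on adherent HepG2 cells, incubating them for an hour at 37 C in 5% CO2 before reading emission at 590 nm under 540 nm excitation; values reflect equivalence to Rose Bengal sodium fluorescence.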

[8] = qHTS assay to test for compound auto fluorescence at 535 nm (green) in HepG2 cells (AID 720675); conditions: green autofluorescence 485/535 nm, 1 h; series mostly up to 91.3 µM
[9] = qHTS assay to test for compound auto fluorescence at 590 nm (red) in HEK293 cells (AID 720679); conditions: red autofluorescence 540/590 nm; series mostly up to 91.3 µM
Method in brief: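 Plates of HEK293 cells (10% dialyzed FBS) are treated with 23 nL compound or DMSO vehicle after a 4-5 hr attachment period, incubated overnight at 37C, and read for red fluorescence at 540/590nm.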

[10] = qHTS assay to test for compound auto fluorescence at 460 nm (blue) in HEK293 cells (AID 720678); conditions: blue autofluorescence 405/460 nm; series mostly up to 91.3 µM
Method in brief: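 After cell attachment (4-5 hr, 37C), compounds were pinned onto HEK293 monolayers in 10% dialyzed FBS medium. The blue channel (405/460 nm) was read following overnight culture. Equivalency was calculated against triamterene.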

SMILES | Potency [1] | Potency [2] | Potency [3] | Potency [4] | Potency [5] | Potency [6] | outcome [7] | outcome [8] | outcome [9] | outcome [10]
CN1C(=O)NC(=O)C(C)(C2=CCCCC2)C1=O (stereo unspecified) | inactive | inactive | inactive | inactive | inactive | inactive | inactive | inactive | inactive | 
II | inactive | inactive | inactive | inactive | inactive | 19.3 µM (active) | inactive | inactive | inactive | 
C=CC(C)=O | inactive | inactive | inactive | inactive | inactive | inactive | inactive | inactive | inactive | inactive
CCCCNP(N)(N)=S | inactive | inactive | inactive | inactive | inactive | inactive | inactive | inactive | inactive | inactive
CCCN(CC1CC1)c1c([N+](=O)[O-])cc(C(F)(F)F)cc1[N+](=O)[O-] | inactive | inactive | inactive | inactive | inactive | 30.6 µM (active) | inactive | inactive | inactive | 
CCOP(=S)(OCC)Oc1nc(Cl)c(Cl)cc1Cl | inactive | inactive | 54.6 µM (active) and inactive | inactive | 6.87 µM (active) | 13.7 µM (active) and 30.6 µM (active) | inactive | inactive | inactive | inactive
C=CCC1([C@H](C)CCC)C(=O)NC(=O)NC1=O | inactive | inactive | inactive | inactive | inactive | inactive | inactive | inactive | inactive | inactive
COC(N)=O | inactive | inactive | inactive | inactive | inactive | inactive | inactive | inactive | inactive | 
CCN(C)N=O | inactive | inactive | inactive | inactive | inactive | 1.9 µM (active) | inactive | inactive | inactive | inactive
CCOc1nc(F)cc2nc(S(=O)(=O)Nc3c(Cl)cccc3Cl)nn12 | inactive | inactive | inactive | inactive | inactive | inactive | inactive | inactive | inactive | inactive
COC1=CC(=O)O[C@@H](CCc2ccccc2)C1 | inactive | inactive | inactive | inactive | inactive | inactive | inactive | inactive | inactive | inactive
c1ccc(C2CC2)c(OCC2=NCCN2)c1 | inactive | inactive | inactive | inactive | inactive | inactive | inactive | inactive | inactive | inactive
COc1cc(CC(C)N)cc2c1OCO2 (stereo unspecified) | inactive | inactive | inactive | inactive | inactive | inactive | inactive | inactive | inactive | inactive
O=NN1CCCCCC1 | inactive | inactive | inactive | inactive | inactive | inactive | inactive | inactive | inactive | inactive
CCCCCCCCCC(=O)O[C@H]1CC[C@H]2[C@@H]3CCC4=CC(=O)CC[C@@H]4[C@H]3CC[C@]12C | inactive | inactive | inactive | inactive | inactive | inactive | inactive | inactive | inactive | inactive
Cn1cc[n+](C)c1 (tested in a mixture with another compound) | inactive | inactive | inactive | inactive | inactive | inactive | inactive | inactive | inactive | 
CC/C(=N\OC/C=C/Cl)C1=C(O)CC(C2CCOCC2)CC1=O (stereo unspecified) | inactive | inactive | inactive | inactive | inactive | inactive | inactive | inactive | inactive | inactive
O=[N+]([O-])c1ccccc1CCl | inactive | inactive | inactive | inactive | inactive | inactive | inactive | inactive | inactive | inactive
N#CCc1ccccc1 | inactive | inactive | inactive | inactive | inactive | inactive | inactive | inactive | inactive | inactive
CC(Cl)Cl | inactive | inactive | inactive | inactive | inactive | inactive | inactive | inactive | inactive | inactive
Cn1sc(Cl)cc1=O | inactive | inactive | inactive | inactive | inactive | inactive | inactive | inactive | inactive | inactive
c1ccc(CN2CCNCC2)cc1 | inactive | inactive | inactive | inactive | inactive | inactive | inactive | inactive | inactive | inactive
Cc1ccc(N)cc1C | inactive | inactive | inactive | inactive | inactive |  | inactive | inactive | inactive | inactive
COCC(C)N(C(=O)CCl)c1c(C)csc1C (stereo unspecified) | inactive | inactive | inactive | inactive | inactive | inactive | inactive | inactive | inactive | 
Brc1ccc(Oc2ccccc2)cc1 | inactive | inactive | inactive | inactive | inactive | inactive | inactive | inactive | inactive | inactive
N#Cc1cc(I)c(O)c(I)c1 | 4.33 µM (active) | inactive | 34.4 µM (active) | inactive | 4.33 µM (active) | 3.44 µM (active) | inactive | inactive | inactive | inactive

SMILES | Potency [1] | Potency [2] | Potency [3] | Potency [4] | Potency [5] | Potency [6] | outcome [7] | outcome [8] | outcome [9] | outcome [10]
O=C(NCc1cccnc1)Nc1ccc([N+](=O)[O-])cc1 | inactive | inactive | inactive | inactive | inactive | 24.3 µM (active) | inactive | inactive | inactive | inactive
CCCCCCCCOC(=O)c1ccc(C(=O)OCCCCCCCC)c(C(=O)OCCCCCCCC)c1 | inactive | inactive | inactive | inactive | inactive | inactive | inactive | inactive | inactive | inactive
CCBr | inactive | inactive | inactive | inactive | inactive | inactive | inactive | inactive | inactive | 
COC(=O)C(Cl)C(=O)OC | inactive | inactive | inactive | inactive | inactive | inactive | inactive | inactive | inactive | 
O=NN1CCNCC1 | inactive | inactive | inactive | inactive | inactive | inactive | inactive | inactive | inactive | inactive
CCCCCCC#N | inactive | inactive | inactive | inactive | inactive | inactive | inactive | inactive | inactive | inactive
Cc1cc(=O)[nH]o1 | inactive | inactive | inactive | inactive | inactive | inactive | inactive | inactive | inactive | inactive
CCOP(=O)(OCC)SCCSCC | inactive | inactive | inactive | inactive | inactive | inactive | inactive | inactive | inactive | inactive
[O-][Cl+]O | inactive | inactive | inactive |  | inactive | inactive | inactive | inactive | inactive | inactive
CC(=O)CCC(C)=O | inactive | inactive | inactive | inactive | inactive |  | inactive | inactive | inactive | inactive
CC1CC(CC2CCC(N)C(C)C2)CCC1N (stereo unspecified) | inactive | inactive | inactive |  | inactive | inactive | inactive | inactive | inactive | inactive
IC(I)=C(I)I | 12.2 µM (active) | inactive | 48.6 µM (active) |  | inactive | 4.33 µM (active) | inactive | inactive | inactive | 
Clc1ccc(C2(Cn3cncn3)CC(Br)CO2)c(Cl)c1 (stereo unspecified) | inactive | inactive | inactive | inactive |  |  | inactive | inactive | inactive | 
CC(=O)C(C)(C)C | inactive | inactive | inactive | inactive | inactive |  | inactive | inactive | inactive | 
CC(c1ccc(O)cc1)(c1ccc(O)cc1)c1ccc(O)cc1 | 6.86 µM (active) | inactive | 6.86 µM (active) |  | inactive | 48.6 µM (active) | inactive | inactive | inactive | inactive
C#CCOC(C(=O)OCCN(C)C)(c1ccccc1)c1ccccc1 | inactive | inactive | inactive | inactive | inactive |  | inactive | inactive | inactive | inactive
O=C(O)COc1ccc(Cl)cc1 | inactive | inactive | inactive | inactive | inactive |  | inactive | inactive | inactive | inactive
C=CCOC(C)=O | inactive | inactive | inactive |  | inactive |  | inactive | inactive | inactive | inactive
C=CCCl | inactive | inactive | inactive | inactive | inactive |  | inactive | inactive | inactive | inactive
N#C/C(N)=C(/N)C#N | inactive | inactive | inactive | inactive | inactive |  | inactive | inactive | inactive | inactive
CCCN(CCCl)c1c([N+](=O)[O-])cc(C(F)(F)F)cc1[N+](=O)[O-] | inactive | inactive | inactive | inactive |  |  | inactive | inactive | inactive | 
N#Cc1ccc(Cl)cc1 | inactive | inactive | inactive | inactive | inactive |  | inactive | inactive | inactive | inactive
CC[C@H]1C[C@H]2[C@@H]3CCC4=CC(=O)CC[C@@H]4[C@H]3CC[C@]2(C)[C@H]1O | inactive | inactive | inactive | inactive | inactive |  | inactive | inactive | inactive | inactive
C=CC(=O)OC(C)(C)C | inactive | inactive | inactive | inactive |  |  | inactive | inactive | inactive | inactive
C[N+](C)(C)CCCl | inactive | inactive | inactive | inactive | inactive |  | inactive | inactive | inactive | inactive
